Records with an inconclusive call do not appear. The source made the active and inactive calls.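 How the source made its calls, unless noted: active means viability at or below 30% in both replicate assays; inconclusive means viability at or below 30% in just one of the two assays; inactive means the rest.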
Assays:
[1] = Her2 expression decrease, cell viability multiplex – SKBR3 breast tumor cells, AlphaScreen, ATP viability, primary screen (AID 461;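 active means Her2 level under about 52% in both replicate screens, with viability over 70% of control, limit read from the data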;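 on Her2 level: lower value means less Her2 protein in the cells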;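 on viability: percent of carrier control wells set as 100% viability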); conditions: SKBR3 Her2 protein level, 18-24 h, measured here: SKBR3 viability, ATP luminescence, at 10 µM
[2] = target: Receptor tyrosine-protein kinase erbB-2 (Homo sapiens) (UniProt P04626); experiment: as above; conditions: 18-24 h, at 10 µM, stronger effect = lower value
Sequence of Receptor tyrosine-protein kinase erbB-2 (Homo sapiens) (P04626 whole entry, looked up): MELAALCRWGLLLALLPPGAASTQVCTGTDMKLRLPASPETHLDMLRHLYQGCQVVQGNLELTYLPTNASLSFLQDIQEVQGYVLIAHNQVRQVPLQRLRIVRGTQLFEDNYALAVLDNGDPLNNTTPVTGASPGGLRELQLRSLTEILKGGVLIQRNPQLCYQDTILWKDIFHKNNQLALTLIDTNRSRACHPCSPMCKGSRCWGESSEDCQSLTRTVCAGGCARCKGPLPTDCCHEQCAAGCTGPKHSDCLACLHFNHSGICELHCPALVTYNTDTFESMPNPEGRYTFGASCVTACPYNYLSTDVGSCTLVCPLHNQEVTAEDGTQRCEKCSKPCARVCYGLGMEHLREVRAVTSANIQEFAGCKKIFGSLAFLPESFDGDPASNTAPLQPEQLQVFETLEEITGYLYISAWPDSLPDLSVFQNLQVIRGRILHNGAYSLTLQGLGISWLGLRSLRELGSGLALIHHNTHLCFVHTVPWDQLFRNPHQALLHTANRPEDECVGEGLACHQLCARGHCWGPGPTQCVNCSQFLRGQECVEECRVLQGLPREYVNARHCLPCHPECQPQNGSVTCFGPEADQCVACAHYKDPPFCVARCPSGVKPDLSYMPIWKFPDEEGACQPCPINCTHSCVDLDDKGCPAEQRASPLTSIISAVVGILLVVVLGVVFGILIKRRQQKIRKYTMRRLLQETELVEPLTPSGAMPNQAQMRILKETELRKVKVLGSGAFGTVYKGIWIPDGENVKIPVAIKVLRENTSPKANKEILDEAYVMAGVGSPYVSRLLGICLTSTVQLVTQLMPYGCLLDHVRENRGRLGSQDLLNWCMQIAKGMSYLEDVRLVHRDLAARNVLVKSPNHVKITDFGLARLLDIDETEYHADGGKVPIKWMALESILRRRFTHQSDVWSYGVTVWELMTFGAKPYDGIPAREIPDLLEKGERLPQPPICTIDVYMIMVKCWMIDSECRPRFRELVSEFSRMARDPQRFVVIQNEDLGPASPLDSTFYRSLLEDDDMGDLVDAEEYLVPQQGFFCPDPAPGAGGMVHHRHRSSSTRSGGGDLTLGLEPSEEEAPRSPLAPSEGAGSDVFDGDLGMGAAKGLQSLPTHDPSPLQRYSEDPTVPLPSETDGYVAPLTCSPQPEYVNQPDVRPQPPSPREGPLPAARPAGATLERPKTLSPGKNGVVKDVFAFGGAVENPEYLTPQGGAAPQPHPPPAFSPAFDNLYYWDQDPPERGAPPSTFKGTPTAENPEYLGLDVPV

[3] = reduced viability of SK-BR-3 breast cancer cells – cell-based, 24 h, human, pilot screen (AID 572;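 active means viability at or below 10% of carrier control in both of two separate runs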;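 further: compound exposure lasted between 18 and 24 h rather than exactly 24 h; 100% = carrier-treated control wells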); conditions: SK-BR-3 viability, CellTiter-Glo luminescence, at 10 µM, stronger effect = lower value
[4] = HUVEC growth inhibition – cell-based, human, primary screen (AID 575); conditions: HUVEC proliferation, CellTiter-Glo luminescence, 72 h; at 10 µM; stronger effect = lower value;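 further: 100% = median of untreated cell wells with 0.1% DMSO on each plate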
[5] = H69AR cell proliferation blockers – human, duplicate replicates, primary screen (AID 580;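 active means viability at or under a set limit in both replicates, limit being median viability minus 3 SD, cut at about 48% in these data, passing the limit was not always enough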;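 further: 100% = mean luminescence of untreated wells and 0% = no signal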); conditions: H69AR lung tumor cells viability, ATP luminescence, 72 h; at 10 µM; stronger effect = lower value
[6] = MRP1 drug-resistance reversers in H69AR cells – cell-based, doxorubicin co-treatment, pilot screen (AID 601;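 active means viability loss from added drug above about 55%, and viability with drug at most 40%, in both replicates, limit read from the data, passing the limit was not always enough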); conditions: CellTiter-Glo, 72 h, at 10 µM; for differential viability (reversal): stronger effect = higher value
[7] = yeast transport mutant growth inhibition pilot in 384-well plates, post-Golgi transport modulator project (AID 636; in the data active means inhibition above about 31%); conditions: absorbance 615 nm, about 18 h, stronger effect = higher value
[8] = growth suppression of yeast trafficking mutant, preliminary HTS, modulators of trafficking downstream of Golgi apparatus project, 1536-format plate, OD 615 nm (AID 637; in the data active means inhibition above about 30%); conditions: yeast transport mutant growth, absorbance 615 nm, 18 h; stronger effect = higher value
[9] = S. cerevisiae growth inhibition in permissive medium (OD615), pilot counter-assay for S. cerevisiae lifespan shortening project, permissive growth control (AID 705;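 active means growth inhibition above 25% in both replicates, a cutoff set 3 SD above the mean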); conditions: OD615, 24 h, at 10 µM, stronger effect = higher value
[10] = S. cerevisiae growth inhibition in restrictive medium, OD615, pilot screen, restrictive growth control, yeast lifespan reduction project (AID 706;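 active means growth inhibition above a set limit, 3 SD over mean compound inhibition, in both replicates, cut at about 43% in these data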;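 further: modified DeaD lifespan yeast strain shifted to restrictive glucose medium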); conditions: OD615, 48 h, at 10 µM, stronger effect = higher value
[11] = doxorubicin toxicity protection in MRP-1 cells – H69AR cells, CellTiter-Glo, duplicate, MRP-1 activator project, pilot screen (AID 807;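 active means viability increase at or above a cutoff of the median across tested compounds plus 3 SD, cut at about 8.5% in these data, passing the limit was not always enough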;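 further: compound pretreatment 18-22 h then 72 h combined with doxorubicin; 0% = doxorubicin alone and 100% = vehicle without doxorubicin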); conditions: H69AR viability with doxorubicin, CellTiter-Glo luminescence; at 10 µM; stronger effect = higher value
[12] = viability of HCT116 without oncogenic beta-catenin – human colon tumor cells, pilot screen (AID 823;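 active means cell viability at or below a set limit in both duplicate runs, the limit being the all-compound median minus 4 SD, cut at about 23% in these data, passing the limit was not always enough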;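 further: 0% = wells killed by 20 µM Hyamine and 100% = untreated DMSO cell wells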); conditions: HCT116 beta-catenin knockout viability, CellTiter-Glo, 60 h; at 10 µM; stronger effect = lower value
[13] = viability of PTEN-null HCT116 cells – cell-based, HCT116 clonal line, CellTiter-Glo, pilot screen (AID 824;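 active means viability at or below 27.92% in each of two runs, the all-compound median minus 4 SD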;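 further: 0% = 20 µM Hyamine control and 100% = vehicle cell control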); conditions: HCT116 PTEN-deleted viability, 60 h, at 10 µM, stronger effect = lower value
[14] = RAM pathway blockade in budding yeast – dse1pr::URA3 reporter, 5-FOA selection, pilot screen (AID 869;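 active means inhibition over a set limit, the all-compound mean plus 3 SD, in both replicate runs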;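 further: 0% = DMSO wells with no growth and 100% = 10 µM 1-NA-PP1 with full growth; RAM network block rescues cells from 5-FOA so hits raise OD615 growth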); conditions: S. cerevisiae dse1pr::URA3 5-FOA growth, OD615, 2 d; at 10 µM; stronger effect = higher value; strain carries analog-sensitive mutant Cbk1 kinase
[15] = RAM signaling pathway blockade in yeast – S. cerevisiae, Pdr1DBD-CYC8 efflux-inhibited sensitized strain, primary screen (AID 1298;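 active means RAM network inhibition above 8.4% in each of two replicates, 3 SD over the compound average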;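 further: 0% = DMSO untreated cells without growth and 100% = 10 µM 1-NA-PP1 full growth; higher means more yeast growth rescued from 5-FOA killing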); conditions: S. cerevisiae cbk1-as DSE1-URA3 strain, 5-FOA growth OD615, 2 d; at 50 µM; stronger effect = higher value
[16] = H69AR cells + 2 uM doxorubicin, measured here: viability with 2 uM doxorubicin, stronger effect = lower value
[17] = H69AR cells, compound alone cytotoxicity

COC(=O)C1=C(C)NC2=C(C(=O)CCC2)C1c1coc2ccccc2c1=O (stereo not given)
91%: viability [1]
inactive: Her2 level [2] 81% | viability [3] 91% | viability [4] 97.7% | viability [5] 93% | differential viability (reversal) ([6]; H69AR cells + 2 uM doxorubicin) 2.12% | inhibition [7] -3.97% | inhibition [8] -1.5% | growth inhibition [9] -7.39% | growth inhibition [10] 6.02% | viability increase [11] -4.25% | viability [12] 89.4% | viability [13] 90.1% | inhibition [14] 2.04% | RAM network inhibition [15] 1.39%
90.9%: viability [6, 16]
93%: viability [6, 17]

COc1ccc(S(=O)(=O)Nc2ccc(F)c(Cl)c2)cc1OC
inactive: Her2 level [2] 93.5% | viability [3] 97.5% | viability [4] 106% | viability [5] 96.6% | differential viability (reversal) ([6]; H69AR cells + 2 uM doxorubicin) 4.3% | inhibition [7] -2.21% | inhibition [8] -10.2% | growth inhibition [9] -15.3% | growth inhibition [10] 4.31% | viability increase [11] -1.4% | viability [12] 86.3% | viability [13] 87.6% | inhibition [14] 0.595% | RAM network inhibition [15] 1.81%
97.5%: viability [1]
92.3%: viability [6, 16]
96.6%: viability [6, 17]

O=C(C1CCN(c2nnc(-n3cccc3)s2)CC1)N1CCc2ccccc2C1
inactive: Her2 level [2] 93.5% | viability [3] 88% | viability [4] 58.6% | viability [5] 77.9% | differential viability (reversal) ([6]; H69AR cells + 2 uM doxorubicin) 1.77% | inhibition [7] -0.26% | inhibition [8] -6% | growth inhibition [9] 1.58% | growth inhibition [10] 1.25% | viability increase [11] -1.4% | viability [12] 97% | viability [13] 94.1% | inhibition [14] 3.21% | RAM network inhibition [15] 6.43%
76.1%: viability [6, 16]
77.9%: viability [6, 17]
88%: viability [1]

c1ccc(Cn2nnc3c(N4CCCCCC4)ncnc32)cc1
69.9%: viability [6, 17]
94%: viability [1]
83.8%: viability [6, 16]
inactive: Her2 level [2] 88% | viability [3] 94% | viability [4] 57.5% | viability [5] 69.9% | differential viability (reversal) ([6]; H69AR cells + 2 uM doxorubicin) -13.9% | inhibition [7] -5.87% | inhibition [8] 2.83% | growth inhibition [9] -13% | growth inhibition [10] -8.65% | viability increase [11] -0.65% | viability [12] 40% | viability [13] 33.6% | inhibition [14] 0.74% | RAM network inhibition [15] 5.41%

COc1ccc(CCNC(=O)CSc2nnnn2-c2ccccc2OC)cc1OC
inactive: Her2 level [2] 99.5% | viability [3] 91% | viability [4] 102% | viability [5] 90.1% | differential viability (reversal) ([6]; H69AR cells + 2 uM doxorubicin) 0.99% | inhibition [7] -7.33% | inhibition [8] -0.5% | growth inhibition [9] -2.03% | growth inhibition [10] 2.95% | viability increase [11] -2.14% | viability [12] 86.9% | viability [13] 92.3% | inhibition [14] 1.64% | RAM network inhibition [15] 6.51%
90.1%: viability [6, 17]
91%: viability [1]
89.1%: viability [6, 16]
